Assay [1] can be described thus: antimalarial activity against Dd2 strain (AID 2302;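 active = growth inhibition above 50% at the single 2 µM test dose, taken to imply half-maximal potency below 2 µM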;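 also: 0% = DMSO untreated growth and 100% = chloroquine plus artemisinin killed control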). The following applies: P. falciparum Dd2 in RBCs, LDH growth readout, 72 h; at 2 µM; hits give high values.
Assay [2] in a line: HepG2 cytotoxicity, primary screen, cytotoxicity control for P. falciparum antimalarial project, cell-based, ATP luminescence (AID 2303;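 active = inhibition above 50%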;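 also: 0% = DMSO wells and 100% = digitonin-killed cells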). The following applies: HepG2 viability, 24-48 h, at 10 µM, hits give high values.
Assay [3] deals with L-lactate dehydrogenase (Plasmodium falciparum (isolate CDC / Honduras)) (UniProt Q27743). Put plainly: PfLDH activity inhibition – cell lysate, 3D7 strain, counter-screen for P. falciparum growth inhibition project (AID 2304).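 Also: 0% = vehicle and 100% = reference inhibitor.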 As to conditions: P. falciparum 3D7 crude extract, LDH APAD/NBT absorbance; at 2 µM; hits give high values. (The purpose of a counterscreen is to sort out artefacts and off-target activity.)
Sequence of L-lactate dehydrogenase (Plasmodium falciparum (isolate CDC / Honduras)) (Q27743 whole entry, looked up): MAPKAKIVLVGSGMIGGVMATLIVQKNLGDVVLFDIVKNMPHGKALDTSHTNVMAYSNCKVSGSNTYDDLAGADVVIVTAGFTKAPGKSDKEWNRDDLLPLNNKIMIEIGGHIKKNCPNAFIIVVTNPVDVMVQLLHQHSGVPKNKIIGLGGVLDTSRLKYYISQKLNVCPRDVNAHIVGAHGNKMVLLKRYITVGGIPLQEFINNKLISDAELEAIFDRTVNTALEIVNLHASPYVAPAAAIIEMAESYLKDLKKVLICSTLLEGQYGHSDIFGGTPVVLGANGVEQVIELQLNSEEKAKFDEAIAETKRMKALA

The nature of assay [4]: inhibition of 3D7 malaria parasite growth – strain 3D7 (AID 2306).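 Also: 0% = DMSO wells and 100% = chloroquine plus artemisinin control wells.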 The following applies: P. falciparum 3D7 erythrocytic growth, LDH absorbance, 72 h; at 2 µM; hits give high values.
Assay [5] has as its target Calcium-dependent protein kinase 1 (Plasmodium falciparum (isolate 3D7)) (UniProt P62344). In words: PfCDPK1 kinase inhibitors, biochemical, TCAMS library (AID 1159585; cut-off not given, nearly all actives have IC50 up to about 0.98 µM;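 also: inhibitors leave more ATP so luminescence rises with inhibition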). As to conditions: recombinant PfCDPK1, Kinase-Glo ATP depletion luminescence. (Kinase-Glo reads ATP consumption through a luciferase reaction.)
In assay [6] the target is Plasmodium falciparum protein kinase 6 (PK6, PF3D7_1337100) (UniProt Q8IDW1). In words: PfPK6 kinase inhibitors, biochemical, TCAMS library (AID 1159586). The following applies: recombinant PfPK6, Kinase-Glo ATP depletion luminescence.
Sequence of Plasmodium falciparum protein kinase 6 (PK6, PF3D7_1337100) (Q8IDW1 1-305): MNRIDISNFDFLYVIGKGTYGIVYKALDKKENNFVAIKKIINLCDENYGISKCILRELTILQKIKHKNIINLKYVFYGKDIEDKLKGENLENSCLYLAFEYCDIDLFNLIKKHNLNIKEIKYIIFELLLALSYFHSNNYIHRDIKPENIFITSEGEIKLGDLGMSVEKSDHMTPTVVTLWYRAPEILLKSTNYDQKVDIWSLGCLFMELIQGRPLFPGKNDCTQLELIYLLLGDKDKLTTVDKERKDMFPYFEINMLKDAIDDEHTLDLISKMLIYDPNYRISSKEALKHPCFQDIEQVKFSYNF
In assay [7] the target is Protein kinase 7 (PK7), Plasmodium falciparum 3D7 (PF3D7_0213400) (UniProt Q7YTF7). In words: inhibition of Plasmodium PK7 catalytic activity – biochemical, TCAMS antimalarial set, Kinase-Glo luminescence (AID 1159587). The following applies: recombinant PfPK7, Kinase-Glo ATP depletion luminescence.
Sequence of Protein kinase 7 (PK7), Plasmodium falciparum 3D7 (PF3D7_0213400) (Q7YTF7 1-343): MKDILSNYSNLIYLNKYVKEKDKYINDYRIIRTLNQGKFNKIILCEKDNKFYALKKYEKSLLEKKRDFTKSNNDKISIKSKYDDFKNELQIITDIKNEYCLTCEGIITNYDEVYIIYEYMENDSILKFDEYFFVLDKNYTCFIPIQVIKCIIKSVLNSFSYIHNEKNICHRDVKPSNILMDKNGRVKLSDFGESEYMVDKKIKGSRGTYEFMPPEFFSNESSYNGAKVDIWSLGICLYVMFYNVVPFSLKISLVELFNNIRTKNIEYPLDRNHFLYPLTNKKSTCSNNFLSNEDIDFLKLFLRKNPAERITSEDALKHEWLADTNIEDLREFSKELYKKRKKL
The target of assay [8] is Calcium-dependent protein kinase 4 (Plasmodium falciparum (isolate 3D7)) (UniProt Q8IBS5). In words: PfCDPK4 kinase inhibitors, biochemical, TCAMS library (AID 1159588; cut-off not given, nearly all actives have IC50 up to about 0.91 µM). The following applies: recombinant PfCDPK4, Kinase-Glo ATP depletion luminescence.
Sequence of Calcium-dependent protein kinase 4 (Plasmodium falciparum (isolate 3D7)) (Q8IBS5 whole entry, looked up): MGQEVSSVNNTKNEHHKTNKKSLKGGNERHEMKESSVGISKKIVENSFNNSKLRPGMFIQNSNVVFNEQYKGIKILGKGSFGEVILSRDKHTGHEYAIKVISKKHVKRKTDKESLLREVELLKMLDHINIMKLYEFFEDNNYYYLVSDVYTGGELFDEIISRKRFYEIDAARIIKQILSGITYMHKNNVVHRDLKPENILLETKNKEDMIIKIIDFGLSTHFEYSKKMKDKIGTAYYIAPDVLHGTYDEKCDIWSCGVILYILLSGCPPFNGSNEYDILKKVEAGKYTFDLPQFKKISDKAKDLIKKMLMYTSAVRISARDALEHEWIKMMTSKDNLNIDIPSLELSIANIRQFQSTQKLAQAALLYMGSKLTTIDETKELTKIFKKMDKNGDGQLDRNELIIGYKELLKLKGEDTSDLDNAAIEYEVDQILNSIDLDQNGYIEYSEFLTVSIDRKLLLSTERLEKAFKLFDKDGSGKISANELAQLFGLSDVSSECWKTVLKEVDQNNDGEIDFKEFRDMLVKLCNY

Among the data in PubChem BioAssay are growth inhibition, inhibition and outcome values, retold here.

What is called inhibition is the change of the read-out against control, counted positive when it falls.

Unmarked numbers belong to inactive results. For some of these results: Measured potencies and affinities stand elsewhere. Active and inactive are the calls of the source. Unless noted, no rule for the calls is given here.

Sequence of Calcium-dependent protein kinase 1 (Plasmodium falciparum (isolate 3D7)) (P62344 whole entry, looked up): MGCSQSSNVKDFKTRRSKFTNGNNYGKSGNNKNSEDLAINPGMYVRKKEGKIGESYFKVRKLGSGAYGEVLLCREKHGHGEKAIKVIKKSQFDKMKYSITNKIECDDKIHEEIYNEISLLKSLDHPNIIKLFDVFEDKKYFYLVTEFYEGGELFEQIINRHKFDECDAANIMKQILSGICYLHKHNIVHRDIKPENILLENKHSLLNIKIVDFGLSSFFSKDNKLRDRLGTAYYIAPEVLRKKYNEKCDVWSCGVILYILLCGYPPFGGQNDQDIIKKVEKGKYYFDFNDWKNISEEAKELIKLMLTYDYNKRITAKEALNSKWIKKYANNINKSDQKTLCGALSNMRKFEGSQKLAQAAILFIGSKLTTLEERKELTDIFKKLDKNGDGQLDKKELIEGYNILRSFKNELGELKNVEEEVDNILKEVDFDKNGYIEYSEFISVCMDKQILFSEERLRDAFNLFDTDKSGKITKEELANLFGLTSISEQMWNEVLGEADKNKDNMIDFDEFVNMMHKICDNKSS

As for `O=C(/C=C/c1ccc(Cl)c(Cl)c1)NCCCCCN1CCC(NC(=O)Nc2ccc(F)c(Cl)c2)CC1`, the growth inhibition was 11% in assay [1] and 100% (active) in assay [4]. For the same compound, the inhibition was 98% (active) in assay [2] and 5% in assay [3]. For the same compound, the outcome in assay [5], in assay [6], in assay [7] and in assay [8] was inactive.

On to `CNCCNc1nccc(N2CCc3ncnc(Nc4ccc(OCc5cccc(F)c5)c(Cl)c4)c3C2)n1`, for which the growth inhibition is 98% (active) in assay [1] and 100% (active) in assay [4]. For the same compound, the values for the inhibition in assay [2] and in assay [3] were 30% and -4%, respectively. The result in assay [5], in assay [6], in assay [7] and in assay [8] was inactive.

For the compound `N#Cc1ccc(N[C@@H](CC2CCCCC2)C(=O)Nc2ccc(-c3ccccc3)cc2)c2ccccc12`, the growth inhibition in assay [1] was 99% (active); in assay [4] it was 100% (active). Further, the inhibition in assay [2] is 34%; in assay [3], -8%. The outcome in assay [5], in assay [6], in assay [7] and in assay [8] was inactive.

Consider `COc1cc2nc(N3CCC(CNC(=O)c4ccc(C(C)=O)cc4)CC3)nc(N)c2cc1OC`, for which the growth inhibition was 15% in assay [1] and 96% (active) in assay [4]. The inhibition was 10% in assay [2] and 1% in assay [3]. The outcome in assay [5], in assay [6], in assay [7] and in assay [8] was inactive.

Regarding `COc1cc(N(Cc2ccccc2C)S(=O)(=O)Cc2ccccc2[N+](=O)[O-])c(OC)cc1Cl`, the growth inhibition in assay [1] was 44%; in assay [4], 94% (active). The inhibition in assay [2] is 16%; in assay [3], -2%. In addition, the result in assay [5], in assay [6], in assay [7] and in assay [8] was inactive.

As for `CC(CCc1ccccc1)NCC(O)c1ccc2c3c(cccc13)C(=O)N2C` (stereo not given), the growth inhibition in assay [1] is 57% (active); in assay [4] it was 99% (active). The inhibition in assay [2] was 37%; in assay [3], -2%. For the same compound, the result in assay [5], in assay [6], in assay [7] and in assay [8] was inactive.

Regarding `COc1cccc(C(=O)Nc2ccc(S(=O)(=O)c3cc4c(cc3OC)CCN(C)CC4)cc2)c1`, the growth inhibition in assay [1] is 3%; in assay [4], 86% (active). Further, the values for the inhibition in assay [2] and in assay [3] were -11% and -1%, respectively. The result in assay [5], in assay [6], in assay [7] and in assay [8] was inactive.

As to `CCc1ccc(C(=O)Nc2cccc(CN3CCCN(Cc4ccc(O)cc4)CC3)c2)cc1`, the growth inhibition in assay [1] is 74% (active); in assay [4], 101% (active). In addition, the inhibition was 11% in assay [2] and -1% in assay [3]. For the same compound, the result in assay [5], in assay [6], in assay [7] and in assay [8] was inactive.

`CN(C(=O)c1snnc1-c1ccccc1)C1CCN(CCCCCNC(=O)/C=C/c2ccc(Cl)c(Cl)c2)CC1`: the growth inhibition in assay [1] is 58% (active); in assay [4] it was 96% (active). The figures for the inhibition in assay [2] and in assay [3] were 44% and 4%, respectively. In addition, the outcome in assay [5], in assay [6], in assay [7] and in assay [8] was inactive.

As for `COc1cc(C(=O)Nc2nc3ccccc3[nH]2)ccc1OCC(=O)Nc1cccc(C(F)(F)F)c1`, the growth inhibition was 33% in assay [1] and 100% (active) in assay [4]. Further, the figures for the inhibition in assay [2] and in assay [3] were 33% and -8%, respectively. Besides, the outcome in assay [5], in assay [6], in assay [7] and in assay [8] was inactive.

`Cc1cc(N)c2cc(NC(=O)c3cccc4ccccc34)ccc2n1`: the growth inhibition was 13% in assay [1] and 98% (active) in assay [4]. Further, the inhibition is 18% in assay [2] and 4% in assay [3]. For the same compound, the outcome in assay [5], in assay [6], in assay [7] and in assay [8] was inactive.

`Cc1cccc(OC(C)C(=O)Nc2cc(C(F)(F)F)ccc2N2CCOCC2)c1` (stereo not given): the figures for the growth inhibition in assay [1] and in assay [4] were 98% (active) and 100% (active), respectively. The inhibition in assay [2] was 2%; in assay [3], -3%. For the same compound, the outcome in assay [5], in assay [6], in assay [7] and in assay [8] was inactive.

Consider `O=c1cc(NCCC2CC=CCN2Cc2ccc(Cl)c(Cl)c2)[nH]c2ccccc12` (stereo not given), for which the values for the growth inhibition in assay [1] and in assay [4] were 77% (active) and 94% (active), respectively. For the same compound, the inhibition is 7% in assay [2] and 4% in assay [3]. For the same compound, the result in assay [5], in assay [6], in assay [7] and in assay [8] was inactive.

Consider `CCn1c(=O)c(C(=O)Nc2cc(Cl)c(OC)cc2OC)nc2ccccc21`, for which the growth inhibition was 84% (active) in assay [1] and 86% (active) in assay [4]. For the same compound, the inhibition in assay [2] is 19%; in assay [3] it was 6%. The outcome in assay [5], in assay [6], in assay [7] and in assay [8] was inactive.

`CC1(C)N=C(N)NC(Nc2ccc(F)c(F)c2)=N1`: the growth inhibition in assay [1] is 1%; in assay [4], 91% (active). Further, the inhibition in assay [2] was 59% (active); in assay [3], -10%. The outcome in assay [5], in assay [6], in assay [7] and in assay [8] was inactive.

In the case of `CN(CCC1CCN(C(=O)/C=C/c2ccc(Cl)c(Cl)c2)CC1)C1CCC(c2c[nH]c3ccccc23)CC1` (stereo not given), the growth inhibition in assay [1] was 9%; in assay [4], 87% (active). Further, the figures for the inhibition in assay [2] and in assay [3] were 57% (active) and -5%, respectively. In addition, the result in assay [5], in assay [6], in assay [7] and in assay [8] was inactive.

Take `CCOC(=O)C1CCN(CCCNC(=O)/C(=C/C=C/c2cc3cc(Cl)c(Cl)cc3[nH]2)OC)CC1`: the growth inhibition is 78% (active) in assay [1] and 87% (active) in assay [4]. In addition, the results for the inhibition in assay [2] and in assay [3] were 23% and -6%, respectively. In addition, the outcome in assay [5], in assay [6], in assay [7] and in assay [8] was inactive.

Regarding `C[C@@H]1CN(c2cnn(Cc3cccc(NC(=O)Nc4cccc(C(F)(F)F)c4)c3)c(=O)c2Cl)C[C@H](C)N1`, the growth inhibition is 74% (active) in assay [1] and 96% (active) in assay [4]. For the same compound, the inhibition in assay [2] was 19%; in assay [3], -4%. In addition, the outcome in assay [5], in assay [6], in assay [7] and in assay [8] was inactive.

With `Cc1[nH]nc2ccc(-c3ccc4nccc(N5CCC(N)CC5)c4c3)cc12`, the growth inhibition was 100% (active) in assay [1] and 101% (active) in assay [4]. Besides, the figures for the inhibition in assay [2] and in assay [3] were 67% (active) and -3%, respectively. Also, the outcome in assay [5], in assay [6], in assay [7] and in assay [8] was inactive.

Regarding `CCc1ccc(-n2cc(C(=O)c3cc(Br)ccc3O)cc(C#N)c2=O)cc1`, the growth inhibition in assay [1] is 30%; in assay [4], 97% (active). The inhibition is 9% in assay [2] and -2% in assay [3]. In addition, the outcome in assay [5], in assay [6], in assay [7] and in assay [8] was inactive.
